According to PubChem BioAssay (Tox21):
Results filed as inconclusive are left out. Calls of active or inactive are those of the source. Unless noted, calls come from the whole dose curve; as a rule, active = well fitted curve in the direction sought with a large enough effect in the repeat runs; inconclusive = weak or mixed curves; inactive = no such curve, though single readings can be large; an effect the other way counts as inactive or inconclusive.

Tests used:
[1] = qHTS assay to identify small molecule agonists of the vitamin D receptor (VDR) signaling pathway - cell viability counter screen (AID 743224); note: series mostly up to about 63 µM; % is set by controls: 0 for no effect and ±100 for the full control effect; nearly all actives have a fitted effect of over 50% in size
Procedure, shortened: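 In parallel with the bla FRET readout, cytotoxicity toward VDR-bla cells after 16 h compound exposure was assessed by CellTiter-Glo, with luminescence recorded after a 30 min room-temperature incubation.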

[2] = qHTS assay to identify small molecule antagonists of the vitamin D receptor (VDR) signaling pathway - cell viability counter screen (AID 743225); note: % is set by controls: 0 for no effect and ±100 for the full control effect; nearly all actives have a fitted effect of over 50% in size
Procedure, shortened: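 Same-well multiplex: following 16 h treatment of HEK 293T cells carrying a UAS-driven beta-lactamase reporter with compound and agonist (3 nM final), and a 2 h FRET substrate step, CellTiter-Glo was added and luminescence read after 30 min.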

[3] = qHTS assay to identify small molecule agonists of the NFkB signaling pathway (AID 1159509; active = well fitted curve in the direction sought with a large enough effect in the signal ratio in the repeat runs, not every such curve was filed as active; the % refers to the signal ratio; note: series mostly up to about 61 µM; % is set by controls: 0 for no effect and ±100 for the full control effect)
Procedure, shortened: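 Readout: FRET fluorescence, 405 nm excitation, 460/530 nm emission; beta-lactamase expression disrupts FRET. Cells: ME-180 stably carrying NF-kB-driven bla reporter. Compound exposure 5 hr, 37 C, 5% CO2.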

[4] = qHTS assay to identify small molecule agonists of the NFkB signaling pathway - cell viability counter screen (AID 1159515; calls by dose curve; note: series mostly up to about 61 µM; % is set by controls: 0 for no effect and ±100 for the full control effect; nearly all actives have a fitted effect of over 55% in size)
Procedure, shortened: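 Plate 2,000 NFkB-bla ME-180 cells/well; incubate overnight. Add compounds, 5 hr at 37 C. Add FRET substrate, 1.5 hr RT. Add CellTiter-Glo, 30 min RT; read luminescence.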

[5] = qHTS assay to identify small molecule agonists of the endoplasmic reticulum stress response signaling pathway - cell viability counter screen (AID 1159517; calls by dose curve; note: series mostly up to about 61 µM; % is set by controls: 0 for no effect and ±100 for the full control effect; nearly all actives have a fitted effect of over 50% in size)
Procedure, shortened: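 After overnight attachment, ESRE-bla HeLa cells were treated with Tox21 library compounds for 5 hr. CellTiter-Glo luminescence, read 30 min post-addition at room temperature, reported viability.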

[6] = qHTS assay to identify small molecule antagonists of the retinoid-related orphan receptor gamma (ROR-gamma) signaling pathway - cell viability counter screen (AID 1159520); note: % is set by controls: 0 for no effect and ±100 for the full control effect; nearly all actives have a fitted effect of over 50% in size
Procedure, shortened: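 Cytotoxicity was read from cellular ATP (CellTiter-Glo luminescence) after 16 hr at 37 C with 1 uM doxycycline induction. The inducer was added 2 hr after compound transfer to Tet-on ROR gamma CHO cells.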

[7] = target: Nuclear receptor ROR-gamma (Homo sapiens) (UniProt P51449); experiment: qHTS assay to identify small molecule antagonists of the retinoid-related orphan receptor gamma (ROR-gamma) signaling pathway (AID 1159521)
Procedure, shortened: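 Inducible-expression reporter assay: doxycycline (1 uM final) switched on RORγ in CHO cells bearing a ROR response element-luciferase construct, with test compounds present from 2 h beforehand. Decreased luminescence after 16 h defined antagonist activity.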

[8] = qHTS assay to identify small molecule agonists of the AP-1 signaling pathway - cell viability counter screen (AID 1159525; calls by dose curve; note: nearly all actives have a fitted effect of over 55% in size)
Procedure, shortened: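 Intracellular ATP by Cell Titer Glo luminescence (30 min, RT) in the same ME-180 AP-1-bla wells after the 5 h compound exposure at 37 °C. Normalised to tetra n-octyl ammonium bromide and DMSO controls.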

[9] = qHTS assay to identify small molecule agonists of the AP-1 signaling pathway (AID 1159526; calls by dose curve; note: % is set by controls: 0 for no effect and ±100 for the full control effect)
[10] = target: Retinoic acid receptor RXR-alpha (Homo sapiens) (UniProt P19793); experiment: qHTS assay to identify small molecule agonists of the RXR signaling pathway (AID 1159527; calls by dose curve; note: % is set by controls: 0 for no effect and ±100 for the full control effect; nearly all actives have a fitted effect of over 35% in size)
Retinoic acid receptor RXR-alpha (Homo sapiens), sequence (P19793 whole entry, looked up): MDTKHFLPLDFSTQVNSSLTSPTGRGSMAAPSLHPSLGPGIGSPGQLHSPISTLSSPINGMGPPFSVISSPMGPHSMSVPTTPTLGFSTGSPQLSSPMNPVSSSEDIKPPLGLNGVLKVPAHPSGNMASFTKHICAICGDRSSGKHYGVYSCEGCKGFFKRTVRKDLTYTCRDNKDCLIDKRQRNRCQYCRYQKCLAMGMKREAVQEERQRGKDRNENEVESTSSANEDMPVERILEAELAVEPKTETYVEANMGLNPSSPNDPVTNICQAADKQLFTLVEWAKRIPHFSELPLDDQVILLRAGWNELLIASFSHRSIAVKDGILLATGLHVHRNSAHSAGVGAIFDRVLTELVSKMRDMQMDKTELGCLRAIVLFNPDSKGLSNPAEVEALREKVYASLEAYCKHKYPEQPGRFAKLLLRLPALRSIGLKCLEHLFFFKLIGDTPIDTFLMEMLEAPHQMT
Procedure, shortened: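 Compounds in DMSO were added to RXR-alpha-UAS-bla HEK 293T cells kept in 2% charcoal-stripped serum, and incubated 16 hr at 37 C with 5% CO2. Reporter signal came from a 2 hr B/G FRET substrate step.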

[11] = qHTS assay to identify small molecule agonists of the RXR signaling pathway - cell viability counter screen (AID 1159529)
Procedure, shortened: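 Counter screen: CellTiter-Glo luminescence. Cells: RXR-alpha-UAS-bla HEK 293T. Medium: 2% charcoal-stripped FBS. Treatment: 16 h, 37 C. Reagent incubation: 30 min, RT.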

[12] = qHTS assay to identify small molecule antagonists of the retinoid acid receptor (RAR) signaling pathway - cell viability counter screen (AID 1159551); note: % is set by controls: 0 for no effect and ±100 for the full control effect; nearly all actives have a fitted effect of over 35% in size
Procedure, shortened: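 Viability of C3RL4 cells is quantified from ATP by luminescence after 6 h treatment at 37 C with compounds and 1 uM retinol.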

[13] = qHTS assay to identify small molecule agonists of the retinoic acid receptor (RAR) signaling pathway (AID 1159553); note: % is set by controls: 0 for no effect and ±100 for the full control effect
Procedure, shortened: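 Compounds dissolved in DMSO were pinned onto C3RL4 cells seeded the previous day, and plates were held 6 hr at 37 C. RARE-driven luciferase output was then read by luminescence.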

[14] = qHTS assay to identify small molecule antagonists of the estrogen related receptor (ERR) signaling pathway - cell viability counter screen (AID 1224818);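 note: series mostly up to about 46 µM; viability measured after 17.5 h of compound exposure; % is set by controls: 0 for no effect and ±100 for the full control effect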
Procedure, shortened: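 Cytotoxicity check run alongside the ERR antagonist screen: cells exposed to test compounds 17.5 h at 37 C, viability taken as CellTiter-Fluor fluorescence intensity.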

[15] = qHTS assay to identify small molecule antagonists of the estrogen related receptor signaling pathway with the pleiotropic PPARgamma coactivator (PGC) cell viability counter screen (AID 1224822)
Procedure, shortened: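 Viable cell signal (CellTiter-Fluor, 30 min, 37 C/5% CO2) was measured in PGC/ERR cells after a 17.5 h compound incubation.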

[16] = qHTS assay to identify small molecule antagonists of the retinoic acid receptor (RAR) signaling pathway (AID 1159552)
Procedure, shortened: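 Antagonism of retinol-induced RARE reporter activity was measured in C3RL4 cells. Exposure to compounds and 1 uM final retinol lasted 6 hr at 37 C, with luminescence as endpoint.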

[17] = qHTS assay to identify small molecule agonists of the endoplasmic reticulum stress response signaling pathway (AID 1159516; active = well fitted activation curve with a large enough effect in the signal ratio in the repeat runs, not every such curve was filed as active; the % refers to the signal ratio; note: % is set by controls: 0 for no effect and ±100 for the full control effect)
Procedure, shortened: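 Beta-lactamase expression from the ER stress response element in HeLa reporter cells is quantified with the LiveBLAzer B/G FRET substrate, read at 405 nm excitation after 2 hr at room temperature, following 5 hr compound treatment at 37 C.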

[18] = qHTS assay to identify small molecule antagonists of the estrogen related receptor (ERR) signaling pathway (AID 1224819)
Procedure, shortened: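 ERR reporter cells were plated at 2,000 cells/well and left 6 h at 37 C/5% CO2 before pin-tool transfer of compounds in DMSO. After 18 h at 37 C, One-Glo was added and luminescence was read 30 min later at room temperature.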

[19] = qHTS assay to identify small molecule agonists of the estrogen related receptor (ERR) signaling pathway (AID 1224820); note: % is set by controls: 0 for no effect and ±100 for the full control effect
Procedure, shortened: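 Luminescence readout (One-Glo, 30 min RT) from NTP-supplied ERR cell line exposed to compounds for 18 h at 37 C. Cells seeded 2,000 per well and pre-incubated 6 h before pin-tool compound transfer.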

[20] = tested on: estrogen-related receptor alpha (ERRalpha) with PGC-1alpha coactivator, human; experiment: qHTS assay to identify small molecule antagonists of the estrogen related receptor signaling pathway with the pleiotropic PPARgamma coactivator (PGC) (AID 1224821; calls by dose curve)
Procedure, shortened: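 PGC/ERR reporter cells; 6 h pre-incubation 37 C/5% CO2; pin-tool compound in DMSO, 18 h 37 C; One-Glo added, 30 min RT; luminescence read. qHTS antagonist mode.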

c1ccc([C@H]2CN3CCSC3=N2)cc1
inactive: Potency [1] | Potency [2] | outcome [3] | outcome [4] | outcome [5] | outcome [6] | Potency [7] | Potency [8] | outcome [9] | Potency [10] | Potency [11] | outcome [12] | Potency [13] | outcome [14] | outcome [15]

CCCCCCCCCCCCCC=O
inactive: activity change, negative = cytotoxicity [1] -0.0946% [at 5.95 µM] | viability change, negative = cytotoxic [2] 5.28% [at 6.95 µM] | activation [3] -1.29% [at 6.95 µM] | activity, negative = cytotoxic [4] 2.89% [at 6.95 µM] | activity change, negative = cytotoxicity [5] 0.611% [at 6.95 µM] | activity, negative = cytotoxicity [6] 2.5% [at 8.39 µM] | activity change, negative = inhibition [7] 5.08% [at 8.39 µM] | viability change, negative = cytotoxic [8] -4.58% [at 6.97 µM] | activation [9] -1.06% [at 6.97 µM] | activation [10] 0.369% [at 6.98 µM] | activity change, negative = cytotoxicity [11] 1.55% [at 6.97 µM] | activity change, negative = cytotoxicity [12] 4.56% [at 8.39 µM] | activity, negative = inhibition [16] -4.55% [at 8.39 µM] | activation [13] 1.59% [at 8.36 µM]

CC(=O)OCC(=O)[C@@]1(O)CCC2C3CCC4=CC(=O)CC[C@]4(C)C3[C@@H](O)C[C@@]21C (stereo not given in full)
inactive: Potency [1] | Potency [2] | outcome [3] | outcome [4] | outcome [5] | outcome [6] | Potency [7] | Potency [8] | outcome [9] | Potency [10] | Potency [11] | outcome [12] | Potency [16] | Potency [13]

OC[C@]1(O)OC[C@@H](O)[C@H](O)[C@@H]1O
inactive: Potency [1] | Potency [2] | outcome [3] | outcome [4] | outcome [5] | outcome [6] | Potency [7] | Potency [8] | outcome [9] | Potency [10] | Potency [11] | outcome [12] | Potency [16] | Potency [13]

CC/C=C\CC/C=C/CO
inactive: Potency [1] | Potency [2] | outcome [4] | outcome [5] | outcome [6] | Potency [7] | Potency [8] | outcome [9] | Potency [10] | Potency [11] | outcome [12] | Potency [16] | Potency [13]

NS(=O)(=O)c1cc(C(=O)NN2C[C@H]3[C@H]4CCC(C4)[C@H]3C2)ccc1Cl
inactive: Potency [1] | Potency [2] | outcome [3] | outcome [4] | outcome [5] | outcome [6] | Potency [7] | Potency [8] | outcome [9] | Potency [10] | Potency [11] | outcome [12] | Potency [13]

CCOC(=O)CC(C)=O
inactive: Potency [1] | Potency [2] | outcome [4] | outcome [17] | outcome [5] | outcome [6] | Potency [8] | outcome [9] | Potency [10] | Potency [11] | outcome [12] | Potency [13]

FC1(F)C(F)(F)C(F)(F)C2(F)C(F)(F)C(F)(F)C(F)(F)C(F)(F)C2(F)C1(F)F (stereo not given)
inactive: Potency [1] | Potency [2] | outcome [3] | outcome [4] | outcome [5] | outcome [6] | Potency [7] | Potency [8] | outcome [9] | Potency [10] | Potency [11] | outcome [12] | Potency [16] | Potency [13]

COCCc1ccc(OCC(O)CNC(C)C)cc1 (stereo not given)
inactive: Potency [1] | Potency [2] | outcome [3] | outcome [4] | outcome [5] | outcome [6] | Potency [8] | outcome [9] | Potency [10] | Potency [11] | outcome [12] | Potency [13] | outcome [14] | outcome [18] | outcome [19] | outcome [20] | outcome [15]

O=c1cc(CO)occ1O
inactive: Potency [1] | Potency [2] | outcome [3] | outcome [4] | outcome [5] | outcome [6] | Potency [7] | Potency [8] | outcome [9] | Potency [10] | Potency [11] | outcome [12] | Potency [16] | Potency [13]
